# Results: PubChem BioAssay (NCATS)
# Inconclusive results are not listed. Unmarked numbers belong to inactive results. Active and inactive are the calls of the source. Calls come from the whole dose curve; as a rule, active = well fitted curve in the direction sought with a large enough effect; inconclusive = small, poorly fitted or top-dose-only effect, or another doubt; inactive = no such curve, though single readings can be large; an effect the other way counts as inactive or inconclusive.
# Molecular target: Glutaminase kidney isoform, mitochondrial (Homo sapiens) (UniProt O94925)
# Sequence (O94925 whole entry, looked up, canonical isoform): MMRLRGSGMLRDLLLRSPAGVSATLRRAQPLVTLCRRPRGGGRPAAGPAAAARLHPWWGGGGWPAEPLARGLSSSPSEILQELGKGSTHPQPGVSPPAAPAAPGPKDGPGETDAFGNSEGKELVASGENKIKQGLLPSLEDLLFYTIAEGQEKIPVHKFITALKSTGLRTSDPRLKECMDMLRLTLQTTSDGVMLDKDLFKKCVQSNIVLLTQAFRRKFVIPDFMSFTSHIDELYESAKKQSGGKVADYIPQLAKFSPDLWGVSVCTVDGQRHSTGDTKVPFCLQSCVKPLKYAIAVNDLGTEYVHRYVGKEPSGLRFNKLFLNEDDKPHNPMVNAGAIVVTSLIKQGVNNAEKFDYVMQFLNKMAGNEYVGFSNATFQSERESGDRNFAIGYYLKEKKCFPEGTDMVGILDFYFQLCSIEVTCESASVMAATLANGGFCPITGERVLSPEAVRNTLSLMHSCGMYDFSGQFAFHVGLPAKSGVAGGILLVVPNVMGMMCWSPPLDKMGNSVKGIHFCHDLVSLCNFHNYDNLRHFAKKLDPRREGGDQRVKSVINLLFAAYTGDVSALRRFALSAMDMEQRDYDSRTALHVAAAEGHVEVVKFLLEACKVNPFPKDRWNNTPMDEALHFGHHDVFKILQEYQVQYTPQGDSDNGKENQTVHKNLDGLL
# Test: qHTS for Inhibitors of Glutaminase (GLS): LOPAC Validation (AID 624146); note: nearly all actives have a fitted effect of over 60% in size; note: potency is the fitted concentration of half-maximal effect;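 for activity change, negative = inhibition: glutamate product detected by oxidase and peroxidase coupled Amplex red fluorescence gain; % is set by controls: 0 for no effect and ±100 for the full control effect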
# Conditions: glutaminase enzyme activity inhibition; series mostly up to 46.1 µM; activity change, negative = inhibition: at the top concentration
# Summary of the method: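 Two-point fluorescence kinetic (t0, 30 min RT) for hKGA; glutamate detected via glutamate oxidase–HRP–Amplex Red. Substrate: 1 mM L-glutamine solution; buffer 45 mM KH2PO4, pH 8.2.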
Structure (SMILES),"activity change, negative = inhibition [%]",Potency
O=c1c(-c2ccc(O)cc2)coc2cc(O)cc(O)c12,-35.3,–
CC(C)C(=O)Nc1ccc([N+](=O)[O-])c(C(F)(F)F)c1,-0.89,–
O=C(c1ccc(OCCN2CCCCC2)cc1)c1c(-c2ccc(O)cc2)sc2cc(O)ccc12,–,2.82 µM (active)
NS(=O)(=O)c1cc2c(cc1Cl)NCNS2(=O)=O,-15.5,–
COc1ccc2[nH]cc(CCNC(C)=O)c2c1,-10.4,–
NCCS(=O)(=O)O,-6.56,–
Cn1c(=O)c2c(ncn2C)n(C)c1=O,30.6,–
Clc1ccc(C(c2ccccc2Cl)C(Cl)Cl)cc1 (stereo not given),-19.5,–
Nc1ccn([C@H]2CC[C@@H](CO)O2)c(=O)n1,7.32,–
Nc1c2c(nc3ccccc13)CCCC2,225,–
Cc1cn([C@H]2C=C[C@@H](CO)O2)c(=O)[nH]c1=O,-16.6,–
N[C@@H](Cc1c[nH]c2ccc(O)cc12)C(=O)O,–,1.12 µM (active)
CC(COc1ccccc1)N(CCCl)Cc1ccccc1 (stereo not given),-12.1,–
C[C@](N)(Cc1ccc(O)c(O)c1)C(=O)O,64.1,–
CCOC(=O)C(C)(C)Oc1ccc(Cl)cc1,-0.898,–
CC(C)(Oc1ccc(C2CC2(Cl)Cl)cc1)C(=O)O (stereo not given),-0.489,–
O=C(CCCN1CCC(O)(c2ccc(Cl)cc2)CC1)c1ccc(F)cc1,3.05,–
Cc1cn([C@H]2C[C@H](N=[N+]=[N-])[C@@H](CO)O2)c(=O)[nH]c1=O,-17.2,–
CC(C)Cc1ccc(C(C)C(=O)O)cc1 (stereo not given),85.8,–
CN(Cc1cnc2nc(N)nc(N)c2n1)c1ccc(C(=O)N[C@@H](CCC(=O)O)C(=O)O)cc1,-9.37,–
Cn1cnc2c1c(=O)[nH]c(=O)n2C,90.4,–
O=C(Nc1ccc([N+](=O)[O-])cc1Cl)c1cc(Cl)ccc1O,-11.5,–
CCC1(c2ccccc2)C(=O)NCNC1=O,-2.77,–
O=c1[nH]cc(F)c(=O)[nH]1,-6.03,–

# System: not listed separately
# Test: qHTS of Trypanosoma Brucei Inhibitors: LOPAC Validation (AID 624147); note: 0% is about no effect
# Conditions: purified enzyme assay, luminescence, 45 min; series mostly up to 57.5 µM; activity change, negative = inhibition: at the top concentration
# Summary of the method: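 ADP (130 uM final) triggers the TbPYK reaction after compound addition; incubation is 45 min at room temperature. Kinase-Glo Plus is then added and luminescence imaged. Normalized data are fitted to concentration-effect curves.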
row,Structure (SMILES),"activity change, negative = inhibition [%]"
1,O=c1c(-c2ccc(O)cc2)coc2cc(O)cc(O)c12,-7.07
2,CC(C)C(=O)Nc1ccc([N+](=O)[O-])c(C(F)(F)F)c1,-10.3
3,CN(C)CCOC(c1ccccc1)c1ccccc1,-9.29
4,O=C(c1ccc(OCCN2CCCCC2)cc1)c1c(-c2ccc(O)cc2)sc2cc(O)ccc12,-11.5
5,Cn1c(=O)c2[nH]cnc2n(C)c1=O,2.12
6,NS(=O)(=O)c1cc2c(cc1Cl)NCNS2(=O)=O,-15
7,COc1ccc2[nH]cc(CCNC(C)=O)c2c1,-7.38
8,NCCS(=O)(=O)O,1.1
9,Cn1c(=O)c2c(ncn2C)n(C)c1=O,-5.6
10,Clc1ccc(C(c2ccccc2Cl)C(Cl)Cl)cc1 (stereo not given),5.95
11,Nc1ccn([C@H]2CC[C@@H](CO)O2)c(=O)n1,-5.6
12,Nc1c2c(nc3ccccc13)CCCC2,-10.1
13,Cc1cn([C@H]2C=C[C@@H](CO)O2)c(=O)[nH]c1=O,-8.69
14,N[C@@H](Cc1c[nH]c2ccc(O)cc12)C(=O)O,-12.2
15,CC(COc1ccccc1)N(CCCl)Cc1ccccc1 (stereo not given),-14.9
16,CCOC(=O)C(C)(C)Oc1ccc(Cl)cc1,-6.97
17,CC(C)(Oc1ccc(C2CC2(Cl)Cl)cc1)C(=O)O (stereo not given),-7.69
18,O=C(CCCN1CCC(O)(c2ccc(Cl)cc2)CC1)c1ccc(F)cc1,1.55
19,Cc1cn([C@H]2C[C@H](N=[N+]=[N-])[C@@H](CO)O2)c(=O)[nH]c1=O,-3.57
20,CC(C)Cc1ccc(C(C)C(=O)O)cc1 (stereo not given),-6.1
21,CC(C)NCC(O)c1ccc(O)c(O)c1 (stereo not given),-12.2
22,CN(Cc1cnc2nc(N)nc(N)c2n1)c1ccc(C(=O)N[C@@H](CCC(=O)O)C(=O)O)cc1,-4.44
23,Cn1cnc2c1c(=O)[nH]c(=O)n2C,-13.1
24,O=C(Nc1ccc([N+](=O)[O-])cc1Cl)c1cc(Cl)ccc1O,-7.99
25,CCC1(c2ccccc2)C(=O)NCNC1=O,-10.7
26,O=c1[nH]cc(F)c(=O)[nH]1,-5.51
